The campaign covered roughly 39,000 compounds. About 3,300 (8.5%) were called active. This excerpt belongs to a sample that is enriched for actives.
These compounds were tested on HepG2 (assay: cytotoxicity call (relative viability < 0.9)). Details: 10 µM.

Row | SMILES | cytotoxicity call
1 | Cc1ccc(S(=O)(=O)Nc2ccc3c(c2)C(=O)N([C@@H](C)CO)C[C@@H](C)[C@H](CN(C)Cc2ccc4c(c2)OCO4)OCCCC[C@@H](C)O3)cc1 | inactive
2 | COc1ccc(CN(C)C[C@@H]2Oc3ccc(NS(C)(=O)=O)cc3CC(=O)N([C@H](C)CO)C[C@@H]2C)cc1 | inactive
3 | C[C@H]1CN([C@@H](C)CO)C(=O)c2cccc(NC(=O)C3CCCCC3)c2O[C@H]1CN(C)Cc1ccc(Cl)c(Cl)c1 | inactive
4 | COc1ccc(NC(=O)Nc2ccc3c(c2)CC(=O)N([C@@H](C)CO)C[C@@H](C)[C@H](CN(C)CC2CCCCC2)O3)cc1 | active
5 | O=C(O)C[C@H]1CC[C@@H]2[C@H](COC[C@@H](O)CN2S(=O)(=O)c2ccc(F)cc2)O1 | inactive
6 | O=C1c2ccccc2[C@](Cc2ccccc2I)(C(=O)NCCN2CCOCC2)[C@H](c2ccc(CO)cc2)N1C1CCCCC1 | active
7 | CO[C@H]1CN(C)C(=O)c2ccc(NS(=O)(=O)c3cn(C)cn3)cc2OC[C@H](C)N(CC2CC2)C[C@H]1C | inactive
8 | COCC(=O)N1CC[C@]2(CC(C(=O)NCc3cnc(C)cn3)=NO2)C1 | inactive
9 | C[C@H]1CN([C@@H](C)CO)C(=O)c2cc(C#CC3(O)CCCC3)cnc2O[C@H]1CN(C)C(=O)Cc1ccccc1 | inactive
10 | C=CC(=O)N1C[C@@H]2CC[C@H](O)[C@@H]2C1 | inactive
11 | Oc1ccc(C=Cc2cc(O)cc(O)c2)cc1 | inactive
12 | Cc1noc(C)c1NC(=O)Nc1ccc2c(c1)C(=O)N([C@H](C)CO)C[C@H](C)[C@@H](CN(C)CC1CCCCC1)OCCCC[C@H](C)O2 | inactive
13 | Cc1noc(C)c1S(=O)(=O)N(C)C[C@H]1OCCCC[C@H](C)Oc2ccc(NC(=O)Nc3ccccc3)cc2C(=O)N([C@H](C)CO)C[C@H]1C | inactive
14 | O=C(Nc1ccc(-c2nc3ccc(NC(=O)c4ccc(NC(=O)c5cccc6ccccc56)cc4)cc3[nH]2)cc1)c1ccc(NC(=O)c2cccc3ccccc23)cc1 | inactive
15 | C[C@H](CO)N1C[C@H](C)[C@@H](CN(C)C(=O)Nc2ccc3c(c2)OCO3)Oc2c(NS(=O)(=O)c3cn(C)cn3)cccc2C1=O | inactive
16 | C[C@H](CO)N1C[C@H](C)[C@@H](CN(C)S(=O)(=O)c2cn(C)cn2)Oc2ccc(NS(=O)(=O)c3cn(C)cn3)cc2CC1=O | inactive
17 | O=C(C[C@H]1CC[C@H]2[C@@H](COC[C@H](O)CN2S(=O)(=O)c2cccc(Cl)c2)O1)NCCCN1CCOCC1 | inactive
18 | C[C@@H]1CN([C@H](C)CO)C(=O)c2cc(NS(=O)(=O)c3ccc(Cl)cc3)ccc2O[C@@H](C)CCCCO[C@H]1CN(C)C(=O)Nc1ccc(C(F)(F)F)cc1 | active
19 | COc1ccc(OCCN2CCC(C(=O)N[C@@H](c3ccc(F)cc3)c3ccc4ccccc4n3)CC2)cc1 | active
20 | O=C(CN1CCOCC1)N[C@@H]1CC[C@@H](CCNC(=O)Nc2cc(F)ccc2F)O[C@@H]1CO | inactive

Row | SMILES | cytotoxicity call
21 | COc1cc(S(C)(=O)=O)ccc1Nc1nc2ccc(-c3ccc(NC(=O)[C@H](C)c4ccc(F)cc4)cc3)cn2n1 | inactive
22 | O=c1[nH]c(=S)[nH]nc1O | inactive
23 | C[C@@H]1CN([C@@H](C)CO)C(=O)Cc2cc(NC(=O)CCCCCC(=O)Nc3ccccc3N)ccc2O[C@@H]1CN(C)Cc1ccc(-c2ccccc2)cc1 | active
24 | C[C@@H]1CCCCO[C@@H](CN(C)C(=O)c2ccccc2)[C@H](C)CN([C@H](C)CO)C(=O)c2cc(NC(=O)Nc3ccc(C(F)(F)F)cc3)ccc2O1 | inactive
25 | COc1ccc(CN(C)C[C@H]2OCCCC[C@H](C)Oc3ccc(NS(=O)(=O)c4ccc(Cl)cc4)cc3C(=O)N([C@@H](C)CO)C[C@@H]2C)cc1 | inactive
26 | C[C@@H]1CN([C@@H](C)CO)C(=O)c2cccc(NC(=O)CCCCCC(=O)Nc3ccccc3N)c2O[C@H]1CN(C)CC1CCCCC1 | inactive
27 | C[C@@H]1CN([C@H](C)CO)C(=O)c2cc(NC(=O)C3CC3)ccc2O[C@@H]1CN(C)Cc1ccc2c(c1)OCO2 | inactive
28 | O=C(C[C@H]1CC[C@H](NS(=O)(=O)c2ccc(F)cc2)[C@@H](CO)O1)NCc1ccc(Cl)c(Cl)c1 | inactive
29 | O=C1O[C@H](c2ccccc2)[C@H](c2ccccc2)N2[C@H]1[C@@H](C(=O)N1CCCCCCC1)[C@]1(C(=O)Nc3ccc(C#CCCO)cc31)[C@H]2c1ccc(O)cc1 | inactive
30 | C[C@H](CO)N1C[C@H](C)[C@@H](CN(C)Cc2ccc(Oc3ccccc3)cc2)Oc2ccc(NC(=O)CCC(F)(F)F)cc2C1=O | inactive
31 | Cc1ccc(S(=O)(=O)N(C)C[C@@H]2Oc3cc(C#Cc4ccccc4)ccc3S(=O)(=O)N([C@H](C)CO)C[C@@H]2C)cc1 | inactive
32 | COc1ccc(S(=O)(=O)Nc2cccc3c2O[C@@H](CN(C)C(=O)Nc2c(C)noc2C)[C@H](C)CN([C@H](C)CO)C3=O)cc1 | inactive
33 | C[C@@H]1CCCCO[C@H](CN(C)C(=O)Nc2ccc(C(F)(F)F)cc2)[C@@H](C)CN([C@H](C)CO)C(=O)c2cc(NS(=O)(=O)c3cn(C)cn3)ccc2O1 | inactive
34 | COc1cccc(-c2ccc3c(c2)O[C@H](CN(C)Cc2cncnc2)[C@H](C)CN([C@@H](C)CO)S3(=O)=O)c1 | inactive
35 | CCn1nnnc1NCc1cccn1C | inactive
36 | COc1ccc(-c2coc3cc(O)ccc3c2=O)c(OC)c1OC | inactive
37 | Nc1ccn(C2OC(CO)C(O)C2O)c(=O)n1 (centres undefined) | inactive
38 | C[C@@H]1CN([C@@H](C)CO)C(=O)c2cccc(NC(=O)Nc3ccc4c(c3)OCO4)c2O[C@@H]1CN(C)C(=O)Nc1ccc(C(F)(F)F)cc1 | inactive
39 | C[C@@H]1CN([C@@H](C)CO)C(=O)Cc2cc(NS(=O)(=O)c3cccs3)ccc2O[C@@H]1CN(C)Cc1ccc(Oc2ccccc2)cc1 | inactive

From the antibiotic and cytotoxicity screens of Wong et al. (2023)
